Experimental data from PMC5540273 (PLoS ONE, 2017).

Experiments:
Details in all cases: concentration: 1 μM, replicates: in singlicate; n = 1
EPHB6 = tested on: EPHB6
ERBB2 = tested on: ERBB2
ERBB3 = tested on: ERBB3
ERBB4 = tested on: ERBB4
ERK1 = tested on: T1, ERK1
T1 construct: gene MAPK3

ERK2 = tested on: T2, ERK2
T2 construct: gene MAPK1

ERK3 = tested on: T3, ERK3
T3 construct: gene MAPK6

ERK4 = tested on: T4, ERK4
T4 construct: gene MAPK4

ERK5 = tested on: T5, ERK5
T5 construct: gene MAPK7

ERK8 = tested on: T6, ERK8
T6 construct: gene MAPK15

ERN1 = tested on: ERN1
FAK = tested on: T7, FAK
T7 construct: gene PTK2

FER = tested on: FER
FES = tested on: FES
FGFR1 = tested on: FGFR1
FGFR2 = tested on: FGFR2
FGFR3 = tested on: FGFR3
FGFR4 = tested on: FGFR4
FGR = tested on: FGR
FLT1 = tested on: FLT1
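Further: KINOMEscan kinase panel screen.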

Structure (SMILES)	%Inh (EPHB6)	%Inh (ERBB2)	%Inh (ERBB3)	%Inh (ERBB4)	%Inh (ERK1)	%Inh (ERK2)	%Inh (ERK3)	%Inh (ERK4)	%Inh (ERK5)	%Inh (ERK8)	%Inh (ERN1)	%Inh (FAK)	%Inh (FER)	%Inh (FES)	%Inh (FGFR1)	%Inh (FGFR2)	%Inh (FGFR3)	%Inh (FGFR4)	%Inh (FGR)	%Inh (FLT1)
Cc1ccc(C(=O)NCC(N)=O)cc1-n1c(C)cc(OCc2ccc(F)cc2F)c(Br)c1=O	6%	36%	0%	0%	6%	0%	0%	0%	13%	13%	0%	7%	6%	23%	51%	32%	21%	19%	25%	0%
Cn1cc(-c2ccc3c(c2)CCN3C(=O)Cc2ccccc2Cl)c2c(N)ncnc21 [GSK2608885]	98.3%	97.2%	86%	98.9%	0%	0%	0%	23%	47%	0%	37%	42%	64%	22%	59%	82%	43%	15%	99%	98.8%
Cc1cccc(Cn2ccn3c(=O)cc(N4CCOCC4)nc23)c1 [GSK2297542]	24%	1%	0%	27%	20%	5%	27%	32%	0%	0%	16%	0%	30%	10%	0%	16%	16%	10%	32%	20%
O=C(Nc1n[nH]c2cc(-c3cccc(F)c3)ccc12)C1CC1 [SB-735464]	14%	21%	0%	7%	0%	0%	0%	0%	8%	32%	12%	3%	1%	34%	0%	0%	0%	0%	33%	0%
O=C(NOCC1CC1)c1ccc(F)c(F)c1Nc1ccc(I)cc1Cl	0%	0%	0%	0%	0%	8%	0%	17%	0%	8%	0%	0%	0%	0%	0%	0%	0%	0%	0%	10%
Nc1nccc(-c2c(-c3ccc(F)cc3)ncn2C2CCN(CC(F)(F)F)CC2)n1 [SB-236560]	44%	59%	4%	34%	0%	0%	0%	0%	0%	16%	0%	0%	4%	0%	0%	0%	0%	0%	0%	9%
CNc1ncnc2[nH]ncc12 [SKF-18355]	0%	17%	22%	4%	0%	0%	0%	0%	0%	14%	33%	0%	30%	0%	0%	0%	5%	0%	0%	0%
O=C(NCCCN1CCOCC1)c1cccc(Nc2nccc(Nc3ccc(Oc4ccccc4)cc3)n2)c1 [GW663929]	55%	38%	99.3%	79%	0%	0%	0%	34%	27%	0%	21%	0%	19%	16%	0%	0%	30%	54%	93.4%	30%
CSc1ccc(-c2cc3ncnc(SCC(=O)O)c3s2)cc1	33%	22%	7%	0%	0%	19%	0%	14%	2%	18%	0%	0%	10%	9%	5%	0%	0%	0%	23%	2%
Cc1c2ccc(N(C)c3ccnc(Nc4cccc(S(N)(=O)=O)c4)n3)cc2nn1Cc1ccccc1.Cl.Cl [GW787226]	98.9%	0%	0%	0%	0%	0%	0%	0%	12%	3%	0%	0%	63%	36%	65%	85%	59%	19%	57%	98.9%
